Values joined by “and” are separate entries in the source; they are usually repeats but may differ in a detail not shown here. Equal values may be shown once. Active and inactive are the calls of the source.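 How the source made its calls, unless noted: active means inhibition at or above 50% relative to wild type and mutant plate controls; inactive means inhibition below 50%.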

From PubChem BioAssay come the findings set out here.

Assay [1] can be described thus: inhibitors of TNFa-induced NFkB p65 translocation, primary screen, imaging, HUVEC, MLSMR starter and 10KST1 sets (AID 438;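 active means inhibition above 20% together with a positive visual image hit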;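 further: compound added about 3h40 before a 20 min TNFalpha stimulation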;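 on inhibition: signal is the nuclear over cytoplasmic p65 intensity ratio per well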). Conditions: HUVEC TNFa-induced p65 nuclear translocation; cell count: measured here: nuclei count (cytotoxicity indicator), at 2.08 µM; inhibition: at 2 µM, stronger effect = higher value, 0% TNFa-plus-vehicle, 100% no-TNFa wells.
Assay [2] can be described thus: reduction of polyQ htt aggregates in cells – imaging, exon1htt(103Q)mCFP cells, high-content imaging, primary screen (AID 483;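 active means visual image review flags a hit and inhibition of aggregation exceeds 20%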;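 further: compound exposure lasted 3 days before fixation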;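 on nuclei count: percent of the per-plate median nuclei count of sample wells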). Conditions: exon1htt(103Q)mCFP cell line, aggregate imaging, at 2 µM; inhibition of aggregation: stronger effect = higher value; nuclei count: measured here: cell count, toxicity.
The nature of assay [3]: endothelial E-selectin expression blockers – imaging, HUVEC, immunofluorescence, MLSMR starter and 10KST1 sets, primary screen (AID 487;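 active means visually confirmed hit in the image check and inhibition above 20%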;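 on inhibition: signal is fraction of cell area covered by stained E-selectin grains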;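 on nuclei count: 100% = median nuclei count of all wells on the same plate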). The conditions noted are these: HUVEC TNFalpha-induced E-selectin immunofluorescence imaging, at 2 µM; inhibition: stronger effect = higher value; nuclei count: measured here: cell number, toxicity.
A short description of assay [4]: Primary imaging screen for DUSP6 inhibitors that restore phospho-Erk in transfected HeLa cells, chemical complementation (AID 609;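 active means compounds giving at least 50% inhibition in the cell-based MKP-3 phosphatase rescue imaging test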;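 on inhibition: phospho-Erk level distribution per well compared with pooled transfected vehicle control wells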). Conditions: HeLa MKP-3 transfected, phospho-Erk imaging KS statistic, at 10 µM, cells stimulated with TPA for 15 min.
Assay [5] has as its target Dual specificity protein phosphatase 6 (Homo sapiens) (UniProt Q16828). Described as above. The conditions noted are these: HeLa MKP-3 transfected, phospho-Erk imaging KS statistic; at 10 µM; stronger effect = higher value; cells stimulated with TPA for 15 min.
The target in assay [6] is Voltage-gated potassium channel subunit beta-2 (Rattus norvegicus) (UniProt P62483). Put plainly: inhibitors of rat Kvbeta2 reductase activity – biochemical, NADPH fluorescence, primary screen (AID 622;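 active means fluorescence slope higher than the sample average by over 3 SD, cut at about -0.22 in these data, passing the limit was not always enough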;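 further: slope of raw intensity against log time taken from 70 to 1610 s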). The conditions noted are these: recombinant KvBeta, 4-cyanobenzaldehyde reduction, at 10 µM, stronger effect = higher value.
Chain of Voltage-gated potassium channel subunit beta-2 (Rattus norvegicus) (P62483 whole entry, looked up): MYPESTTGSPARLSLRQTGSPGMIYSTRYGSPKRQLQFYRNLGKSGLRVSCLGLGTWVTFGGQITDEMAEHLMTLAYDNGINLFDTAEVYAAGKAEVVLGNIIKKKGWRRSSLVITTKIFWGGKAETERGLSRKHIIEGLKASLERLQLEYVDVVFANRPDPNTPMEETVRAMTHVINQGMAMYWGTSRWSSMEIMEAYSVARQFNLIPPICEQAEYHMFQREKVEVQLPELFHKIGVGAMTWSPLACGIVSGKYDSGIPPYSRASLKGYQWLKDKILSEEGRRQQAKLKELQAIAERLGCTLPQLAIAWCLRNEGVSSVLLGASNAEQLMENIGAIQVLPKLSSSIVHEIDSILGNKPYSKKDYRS
Assay [7] shares this target. Put plainly: enhancers of rat Kvbeta2 NADPH turnover – biochemical, NADPH fluorescence, primary screen (AID 623;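 active means NADPH fluorescence slope more negative than the mean of all samples by about 3 SD, 99.7% confidence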;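 further: fluorescence intensity change per second fitted from 20 to 320 s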). The conditions noted are these: Recombinant KvBeta, NADPH fluorescence decrease slope, 10 min; at 10 µM; stronger effect = lower value.
Assay [8] addresses Alpha-2C adrenergic receptor (Homo sapiens) (UniProt P18825). Nature of the assay: compounds altering alpha2C-coupled GIRK flux – cell-based, HEK293 alpha2C/GIRK1/2, thallium flux, primary screen (AID 624;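 active means fluorescence slope after compound addition differing from the mean of all screened samples at 99.7% confidence, in either direction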;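 further: slope of fluorescence ratio to pre-addition baseline per second over 15 to 24 s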). Conditions: thallium flux BTC fluorescence, at 10 µM, actives lie on both sides.
Assay [9] concerns the target Muscarinic acetylcholine receptor M4 (Homo sapiens) (UniProt P08173). Put plainly: M4-linked GIRK flux change, two-sided – cell-based, HEK293 M4/GIRK, thallium flux, BTC-AM, M4 allosteric agonist project, primary screen (AID 625;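 active means fluorescence slope after compound addition differing from the mean of all tested samples at 99.7% confidence, mostly higher but some lower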;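 further: thallium influx through GIRK channels coupled to M4 in HEK293 cells with BTC-AM dye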). The conditions noted are these: at 10 µM, actives lie on both sides.
The nature of assay [10]: inhibitors of larval lipid processing in zebrafish, primary screen, whole organism, PED6 fluorescence, gall bladder and intestine (AID 686;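 active means a full or partial loss of lipid-probe fluorescence in the fish gall bladder, intestine or both, judged by eye; inactive means no fluorescence loss, or compound toxic to the fish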;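 further: larvae 5 to 7 days old with five fish per well; signal comes from phospholipase A2 cleavage of quenched PED6 carried via bile; overnight exposure to compound and PED6 before scoring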). The conditions noted are these: Zebrafish larvae PED6 lipid processing, fluorescence scoring; screened at 20 µM (by protocol).
Assay [11] is described as follows: loss of swimming-algae plug formation – whole organism, Chlamydomonas reinhardtii, WT vs cilia-less mutant, absorbance, 96-well, primary screen (AID 463189).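 Further: 0% = wild type cc124 cells in DMSO and 100% = ciliumless bld1 mutant cells.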 Conditions: Chlamydomonas reinhardtii gravitaxis, OD600 absorbance, 2 days; at 10 µM; stronger effect = higher value.
Assay [12] in a line: blockers of RIG-like receptor reporter activation – cell-based, Sendai virus stimulus, luciferase, 10K MLSCN set, TLR/RLR signaling modifier project, primary screen (AID 602276;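 active means inhibition at or above 50% at 10 µM; inactive means inhibition below 50%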;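 further: firefly luciferase from ISG56 promoter only with Renilla not read in this screen; 0% = Sendai virus plus DMSO and 100% = medium plus DMSO without virus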). The conditions noted are these: HEK293 RL24 IRF3 luciferase reporter, at 10 µM, stronger effect = higher value.
The nature of assay [13]: TLR3 IRF3 reporter activation blockers – cell-based, poly I:C stimulus, luciferase, 10K MLSCN set, primary screen (AID 602277;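 active means inhibition of the reporter signal at or above 50%; inactive means inhibition below 50%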). Conditions: HEK293-TLR3 RL24 IRF3 luciferase reporter, at 10 µM, stronger effect = higher value.
The mark [14] stands for this setting: measured here: cell density z-score.
Setting [15] is: measured here: nuclear c-Myc green intensity z-score.
The mark [16] stands for this setting: measured here: nuclear pErk red intensity z-score, stronger effect = higher value.

Chain of Dual specificity protein phosphatase 6 (Homo sapiens) (Q16828 whole entry, looked up): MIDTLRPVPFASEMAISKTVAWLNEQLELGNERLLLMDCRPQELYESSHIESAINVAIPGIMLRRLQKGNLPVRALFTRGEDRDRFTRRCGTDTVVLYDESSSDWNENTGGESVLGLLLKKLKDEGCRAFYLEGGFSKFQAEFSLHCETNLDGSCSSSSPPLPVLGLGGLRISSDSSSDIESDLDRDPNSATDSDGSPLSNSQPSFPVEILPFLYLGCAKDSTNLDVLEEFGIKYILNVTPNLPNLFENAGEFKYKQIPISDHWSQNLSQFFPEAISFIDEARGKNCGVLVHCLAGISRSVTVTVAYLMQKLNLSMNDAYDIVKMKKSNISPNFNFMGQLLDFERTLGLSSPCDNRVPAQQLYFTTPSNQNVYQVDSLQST
Chain of Muscarinic acetylcholine receptor M4 (Homo sapiens) (P08173 whole entry, looked up): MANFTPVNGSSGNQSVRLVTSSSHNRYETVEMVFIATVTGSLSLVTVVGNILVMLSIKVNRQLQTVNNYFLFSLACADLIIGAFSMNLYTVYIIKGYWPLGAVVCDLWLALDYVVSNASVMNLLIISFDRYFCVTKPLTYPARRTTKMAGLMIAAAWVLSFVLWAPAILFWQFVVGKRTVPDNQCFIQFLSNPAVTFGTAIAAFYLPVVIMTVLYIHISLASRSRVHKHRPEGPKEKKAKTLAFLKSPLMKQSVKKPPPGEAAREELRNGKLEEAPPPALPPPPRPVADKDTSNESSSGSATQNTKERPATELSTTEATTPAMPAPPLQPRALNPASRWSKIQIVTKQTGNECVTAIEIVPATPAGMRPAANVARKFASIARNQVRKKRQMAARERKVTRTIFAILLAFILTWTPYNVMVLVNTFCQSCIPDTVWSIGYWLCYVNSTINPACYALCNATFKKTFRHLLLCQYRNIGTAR
Chain of Alpha-2C adrenergic receptor (Homo sapiens) (P18825 whole entry, looked up): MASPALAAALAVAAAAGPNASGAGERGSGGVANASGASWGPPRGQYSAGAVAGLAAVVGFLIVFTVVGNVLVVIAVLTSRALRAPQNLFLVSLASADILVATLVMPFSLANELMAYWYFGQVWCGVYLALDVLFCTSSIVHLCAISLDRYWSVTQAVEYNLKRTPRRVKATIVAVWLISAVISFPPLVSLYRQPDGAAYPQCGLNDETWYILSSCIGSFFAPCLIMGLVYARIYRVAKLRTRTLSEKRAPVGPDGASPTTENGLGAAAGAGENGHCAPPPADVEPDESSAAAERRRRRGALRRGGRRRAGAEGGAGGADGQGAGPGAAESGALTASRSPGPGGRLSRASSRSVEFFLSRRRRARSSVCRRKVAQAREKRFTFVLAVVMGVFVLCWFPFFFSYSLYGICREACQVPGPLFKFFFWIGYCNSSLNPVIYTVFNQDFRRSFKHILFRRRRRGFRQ

The inhibition is the drop in the measured response relative to a control, in per cent. Consider `CCCc1nc(N2CCOCC2)c(C#N)c2c1CCCC2`, for which the cell count in assay [1] was 496. The inhibition in [1] is -5.5% (inactive); in assay [3], -58.9% (inactive); in [5] it was 5.35% (inactive); in assay [11] it was -4.21% (inactive); in assay [12] it was 19.9% (inactive); in [13] it was 22.6% (inactive). For the same compound, the inhibition of aggregation in [2] was -8.4% (inactive). In addition, the nuclei count in [2] is 89.6%; in assay [3] it was 128%. In addition, the z-score in assay [4] (setting [14]) is -0.193; in assay [4] (setting [15]), 0.212; in assay [4] (setting [16]) it was -0.0343. For the same compound, the fluorescence slope in [6] was -0.436 (inactive); in assay [9], 0.00443 (inactive). Also, the NADPH fluorescence slope in [7] was -0.000102 (inactive). In addition, the slope in [8] was 0.00439 (inactive). Moreover, the compound was called inactive in assay [10].

Turning to `CN1CCN2c3ccccc3Cc3ccccc3C2C1` (stereo not given), in [1], the cell count was determined as 620. For the same compound, the inhibition in [1] is 1.5% (inactive); in assay [3] it was -52% (inactive); in assay [5], 19.2% (inactive); in assay [11] it was 15.2% (inactive) and 10.4% (inactive); in [12] it was 12.6% (inactive); in [13] it was 45.7% (inactive). For the same compound, in assay [2], the inhibition of aggregation is 11.1% (inactive). The figures for the nuclei count in assay [2] and in assay [3] were 113% and 117%, respectively. Moreover, the z-score is -0.186 in assay [4] (setting [14]), -0.363 in [4] (setting [15]) and -0.896 in [4] (setting [16]). The fluorescence slope is -0.574 (inactive) in assay [6] and 0.0128 (active) in [9]. Besides, the NADPH fluorescence slope in [7] was -3.8e-05 (inactive). The slope in assay [8] was 0.0196 (active). The outcome in assay [10] was inactive.

As to `Cc1ccc(S(=O)(=O)N2CCN(c3nc(C(C)C)c4c(c3C#N)CC(C)(C)OC4)CC2)cc1`, the cell count in assay [1] came out at 604. Further, the inhibition was -7.5% (inactive) in assay [1]; -19.5% (inactive) in [3]; 5.35% (inactive) in assay [5]; -7.57% (inactive) in assay [11]; -1.31% (inactive) in assay [12]; 44.4% (inactive) in assay [13]. The inhibition of aggregation in assay [2] is -19.5% (inactive). In addition, the nuclei count is 102% in assay [2] and 120% in assay [3]. Moreover, the z-score in assay [4] (setting [14]) was 0.934; in assay [4] (setting [15]) it was 0.596; in assay [4] (setting [16]) it was -1.08. The results for the fluorescence slope in [6] and in assay [9] were -0.441 (inactive) and 0.00645 (inactive), respectively. The NADPH fluorescence slope in [7] was -8.5e-05 (inactive). For the same compound, the slope in assay [8] is 0.00654 (inactive). Besides, the outcome in [10] is “inactive; toxic”.

In the case of `Cc1cc(/C=c2/sc3nc4ccccc4n3c2=O)c(C)n1-c1ccccn1`, in [1], the cell count was determined as 477. Also, the inhibition was -8.3% (inactive) in assay [1]; -51.9% (inactive) in assay [3]; 1.04% (inactive) in [5]; -7.65% (inactive) in assay [11]; 58.3% (active) in assay [12]; 93% (active) in assay [13]. Also, the inhibition of aggregation in assay [2] was -17% (inactive). For the same compound, the nuclei count turned out to be 105% in [2] and 114% in assay [3]. Further, the figures for the z-score in assay [4] (setting [14]), in assay [4] (setting [15]) and in [4] (setting [16]) were 0.162, 1.46 and -0.242, respectively. Besides, the fluorescence slope in assay [6] was -0.436 (inactive); in assay [9] it was 0.00476 (inactive). The NADPH fluorescence slope in [7] is -8.3e-05 (inactive). Besides, the slope in assay [8] was 0.00546 (inactive). Moreover, the result in assay [10] was inactive.

For `C/C(=N\O)C(=O)NCCCNCCCN(C)C`, the cell count in [1] is 609. The inhibition was -2.7% (inactive) in [1]; -42% (inactive) in assay [3]; -3.95% (inactive) in assay [5]; -5.12% (inactive) in assay [11]; 15.3% (inactive) in assay [12]; 20.9% (inactive) in [13]. Further, the inhibition of aggregation in assay [2] was -14.3% (inactive). For the same compound, the nuclei count in assay [2] is 109%; in assay [3], 115%. Besides, the z-score in [4] (setting [14]) was -1.26; in assay [4] (setting [15]), 0.664; in assay [4] (setting [16]) it was -0.264. Moreover, the results for the fluorescence slope in assay [6] and in [9] were -0.495 (inactive) and 0.00686 (inactive), respectively. The NADPH fluorescence slope in [7] is -5.8e-05 (inactive). Further, in assay [8], the slope is 0.0053 (inactive). For the same compound, the compound was called inactive in assay [10].
